Measured values from publication PMC5540273 (PLoS ONE, 2017).

How the values were obtained:
Conditions in all cases: concentration: 1 μM,replicates: in singlicate; n = 1
NEK11 = system: NEK11
NEK1 = system: NEK1
NEK2 = system: NEK2
NEK3 = system: NEK3
NEK4 = system: NEK4
NEK5 = system: NEK5
NEK6 = system: NEK6
NEK7 = system: NEK7
NEK9 = system: NEK9
NIK = system: T1, NIK
T1 construct: gene MAP3K14
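Note: KINOMEscan kinase panel screen.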

Compound	%Inh (NEK11)	%Inh (NEK1)	%Inh (NEK2)	%Inh (NEK3)	%Inh (NEK4)	%Inh (NEK5)	%Inh (NEK6)	%Inh (NEK7)	%Inh (NEK9)	%Inh (NIK)
Cc1ccn2nc(-c3ccc(F)cc3)c(-c3ccncc3)c2c1.Cl [GW457859]	43%	12%	0%	3%	0%	0%	0%	0%	4%	38%
CCOC(=O)N1CCC(n2cnc(-c3ccc(F)cc3)c2-c2ccnc(N)n2)CC1 [SB-219952]	20%	0%	0%	21%	15%	26%	0%	31%	23%	0%
COC(=O)c1cccc(NC(=O)NC2CCN(c3ccnc(NCc4ccc(F)cc4)n3)CC2)c1 [GSK1379860]	7%	0%	0%	0%	6%	0%	0%	4%	0%	8%
O=C(Nc1n[nH]c2cc(-c3ccco3)ccc12)C1CC1 [SB-737447]	24%	6%	0%	28%	7%	0%	0%	0%	0%	0%
CS(=O)c1ccc(-c2coc3ccc(-c4n[nH]c(=O)o4)cc23)cc1 (stereo not drawn)	0%	0%	0%	15%	0%	0%	0%	19%	0%	0%
CN(c1cccc(CNc2nc(Nc3ccc4c(c3)CC(=O)N4)ncc2C(F)(F)F)c1)S(C)(=O)=O	0%	0%	0%	20%	0%	17%	23%	0%	6%	21%
O=C(NOCC1CC1)c1cc(Br)c(F)c(F)c1Nc1ccc(I)cc1Cl	0%	0%	0%	43%	0%	0%	0%	0%	0%	0%
CC(=O)Nc1nc2cnc(Nc3cc(NC(=O)c4cccc(CC(C)(C)C#N)c4)ccc3C)nc2s1	0%	13%	6%	30%	0%	0%	13%	5%	5%	0%
CCN1CCN(CCCC(=O)Nc2n[nH]c3nc(-c4ccc(O)cc4)c(Br)cc23)CC1 [SB-731579]	0%	0%	0%	18%	0%	0%	0%	5%	22%	27%
COC(=O)Nc1nc2cc(Oc3ccc(NC(=O)Nc4cc(C(F)(F)F)ccc4Cl)cc3)ccc2[nH]1.Cl [GW697465]	29%	0%	0%	0%	3%	0%	0%	0%	28%	0%
CN(c1ccc2c(c1)nc(NCc1ccc(F)cc1)n2C)c1ccnc(Nc2ccc(CS(C)(=O)=O)cc2)n1.Cl [GW813244]	0%	0%	0%	36%	0%	0%	0%	0%	21%	0%
Cl.c1ccc(Oc2ccc(Nc3ccnc4cc(-c5ccc(CN6CCNCC6)o5)ccc34)cc2)nc1 [GW567142]	0%	0%	6%	2%	0%	0%	0%	5%	17%	7%
C[C@@H](Oc1cc(-n2cnc3cc(-c4cnn(C)c4)ccc32)sc1C(N)=O)c1ccccc1Cl [GSK580432]	0%	88%	99.2%	0%	0%	99.7%	41%	71%	81%	7%
COc1cc2c(Nc3ccc(NC(=O)c4ccccc4)cc3)ncnc2cc1OCCCN1CCOCC1 [GSK301329]	0%	0%	0%	0%	22%	0%	0%	0%	13%	9%
CCNCC(Cc1ccccc1)NC(=O)c1cc(Br)c(-c2ccnc3[nH]ccc23)s1.Cl.Cl (stereo not drawn) [GSK1383280]	0%	79%	18%	17%	0%	79%	0%	0%	10%	0%
OCCn1cc(-c2cnc3nnn(Cc4ccc5ncccc5c4)c3n2)cn1	0%	0%	6%	32%	0%	0%	0%	8%	0%	15%
CNC(=O)c1ccccc1Nc1nc(Nc2cccc(CS(C)(=O)=O)c2)ncc1C.O=CO [GSK1520489]	66%	71%	78%	86%	70%	100%	83%	94.9%	78%	23%
NC(=O)c1ccc(-c2cc3ncnc(SCC(=O)O)c3s2)cc1	0%	0%	0%	35%	0%	0%	7%	0%	0%	0%
Cn1cc(-c2cccc3c(N)c(C(N)=O)nnc23)cn1	0%	0%	15%	22%	16%	6%	5%	0%	0%	21%
COc1cccc(C2=C(Nc3cccc(Cl)c3)C(=O)NC2=O)c1 [SB-341556]	0%	0%	13%	5%	29%	0%	0%	5%	1%	26%
Cc1cccc2c(-c3ccncc3)c(-c3ccc(F)cc3)nn12.Cl [GW461487]	4%	0%	0%	0%	0%	16%	0%	0%	15%	10%
COc1cc2nccc(Nc3ccc(Oc4ccccc4)cc3)c2cc1OC.Cl [GI261656]	0%	0%	0%	0%	0%	0%	0%	0%	2%	0%

Compound	%Inh (NEK11)	%Inh (NEK1)	%Inh (NEK2)	%Inh (NEK3)	%Inh (NEK4)	%Inh (NEK5)	%Inh (NEK6)	%Inh (NEK7)	%Inh (NEK9)	%Inh (NIK)
CC(C)S(=O)(=O)N1CCN(Cc2ccc3c(c2)nc(NC(=O)c2ccsc2)n3C[C@H](O)c2ccccc2)CC1 [GW635815]	1%	0%	0%	0%	9%	8%	0%	0%	1%	9%
C[C@@H]1CCN(C(=O)N2CCCC2)C[C@@H]1N(C)c1ncnc2[nH]ccc12	0%	4%	0%	39%	5%	0%	8%	0%	0%	0%
Cl.Cl.NC[C@H](CC1CCCCC1)NC(=O)c1ccc(-c2ccnc3[nH]ccc23)s1 [GSK1581428]	0%		0%	0%	14%	15%	0%	1%	17%	0%
Cc1ccc2c(-c3ccnc(Nc4ccc(C(F)(F)F)cc4)n3)cnn2n1 [GW819776]	0%	0%	0%	78%	9%	84%	0%	2%	6%	10%
C[C@@H]1CNc2c(sc3ccc4nc(-c5ccc(O)cc5)ccc4c23)C(=O)N1	0%	0%	0%	20%	0%	0%	38%	11%	8%	84%
c1ccc(Oc2ccc(Nc3ccnc4ccc(-c5ccccn5)cc34)cc2)cc1 [GW407034]	0%	0%	0%	9%	28%	0%	1%	0%	0%	9%
FC(F)(F)c1cc(Br)cc(Nc2nccc(-c3cnn4ncccc34)n2)c1 [GW810578]	0%	0%	1%	15%	2%	30%	51%	60%	15%	21%
Cc1n[nH]c2cc(Nc3ccnc(Nc4cccc(CN5CCOCC5)c4)n3)ccc12 [GW682569]	17%	2%	0%	20%	0%	29%	0%	0%	15%	0%
CN1CCN(CCCNc2nccc(-c3c(-c4ccc(F)cc4)nn4cc(C(N)=O)ccc34)n2)CC1 [GW622475]	0%	0%	8%	6%	10%	15%	0%	25%	41%	5%
C[C@@H](Oc1cc(-n2cnc3ccc(-c4ccncc4)cc32)sc1C(N)=O)c1ccccc1Cl [GSK483724]	0%	51%	86%	0%	4%	72%	14%	17%	76%	1%
C[C@@H](Oc1cc(-n2cnc3cc(-c4ccncc4)ccc32)sc1C(N)=O)c1ccccc1Cl [GSK479719]	0%	66%	96.5%	5%	21%	82%	0%	12%	62%	0%
O=C(Nc1cccc(Oc2ccc3nccn3n2)c1)Nc1cccc(C(F)(F)F)c1	0%	0%	8%	7%	0%	0%	0%	0%	0%	27%
COc1ccc(Nc2nccc(N3CCC(NC(=O)c4cccc(C#N)c4)C3)n2)cc1 (stereo not drawn) [GSK1379730]	0%	0%	0%	0%	3%	12%	30%	0%	0%	0%
O=C(Nc1ccccc1)c1cccc(Oc2ccc3nccn3n2)c1	20%	0%	2%	17%	0%	12%	0%	0%	0%	34%
CC(C)c1nc(-c2cccc(NS(=O)(=O)c3ccccc3)c2)c(-c2ccnc(Nc3ccc4c(c3)CN(C)CC4)n2)s1 [GSK1649598]	97.7%	14%	34%	27%	18%	0%	0%	0%	51%	3%
Cn1ccc2ncnc(Oc3ccc(NC(=O)Nc4cccc(C(F)(F)F)c4)c(F)c3)c21	0%	0%	15%	17%	0%	7%	27%	0%	0%	0%
CS(=O)(=O)Nc1ccc(-c2ccnc3[nH]ccc23)cc1 [GSK993273]	17%	15%	0%	4%	16%	2%	0%	10%	14%	22%
COc1cc2ncn(-c3cc(OCC4CCCCC4)c(C(N)=O)s3)c2cc1OC [GSK204559]	0%	12%	40%	0%	10%	9%	0%	21%	33%	16%
Nc1nccc(-c2ccc3c(N)n[nH]c3c2)n1 [GSK1034945]	0%	0%	3%	9%	0%	4%	0%	3%	10%	0%
O=c1[nH]cc(-c2ccc(O)cc2)c2sc(-c3ccncc3)cc12 [GSK1033723]	23%	0%	0%	0%	0%	17%	0%	0%	18%	0%
Cl.Nc1n[nH]c2cc(-c3ccccn3)ccc12 [GSK2189892]	0%	0%	0%	1%	0%	0%	0%	0%	3%	0%
